The nature of assay [1]: small molecules captured by biotinylated probe aFSTL3 – biochemical, small-molecule microarray, fluorescence 635/667, stem cell growth factor project, primary screen (AID 1064).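 Also: measures binding of the biotinylated anti-FSTL3 antibody to printed compounds.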 The following applies: higher = more signal.
Assay [2] is described as follows: binders from COS7 lysate, DM2A8 probe, primary screen, torsin A project, cell lysate, small-molecule microarray, fluorescence 635/667 (AID 1065). Conditions: higher = more signal, COS7 lysate expressing mutant human TOR1A.
Assay [3] in a line: small molecules captured by biotinylated probe aFGF2 – biochemical, small-molecule microarray, fluorescence 635/667, stem cell growth factor project, primary screen (AID 1067).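 Also: measures binding of biotinylated aFGF2 protein to printed compounds on slides; z-score merges feature fluorescence and signal-to-noise across triplicate slides.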 The following applies: higher = more signal.
The nature of assay [4]: small molecules captured by biotinylated probe aFGF10 – biochemical, small-molecule microarray, fluorescence 635/667, stem cell growth factor project, primary screen (AID 1071).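 Also: score merges 667 nm spot intensity and signal to noise from triplicate slides.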 Conditions: higher = more signal.
Assay [5] has as its target Neurogenic locus notch homolog protein 2 (Homo sapiens) (UniProt Q04721). The experiment in a line: small molecules binding Notch2 protein – biochemical, small-molecule microarray, 635 nm fluorescence, stem cell growth factors, primary screen (AID 1073). The following applies: higher = more signal.
The target of assay [6] is Pro-neuregulin-1, membrane-bound isoform (Homo sapiens) (UniProt Q02297). The experiment in a line: small molecules binding neuregulin-1 protein – biochemical, small-molecule microarray, fluorescence 635/667, psychiatric disease protein project, primary screen (AID 1075).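 Also: score combines 667 nm spot fluorescence with signal to noise.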 Conditions: NRG1 binding, 635 nm fluorescence, higher = more signal.
Pro-neuregulin-1, membrane-bound isoform (Homo sapiens), sequence (Q02297 whole entry, looked up, the tested form may be a part, canonical isoform): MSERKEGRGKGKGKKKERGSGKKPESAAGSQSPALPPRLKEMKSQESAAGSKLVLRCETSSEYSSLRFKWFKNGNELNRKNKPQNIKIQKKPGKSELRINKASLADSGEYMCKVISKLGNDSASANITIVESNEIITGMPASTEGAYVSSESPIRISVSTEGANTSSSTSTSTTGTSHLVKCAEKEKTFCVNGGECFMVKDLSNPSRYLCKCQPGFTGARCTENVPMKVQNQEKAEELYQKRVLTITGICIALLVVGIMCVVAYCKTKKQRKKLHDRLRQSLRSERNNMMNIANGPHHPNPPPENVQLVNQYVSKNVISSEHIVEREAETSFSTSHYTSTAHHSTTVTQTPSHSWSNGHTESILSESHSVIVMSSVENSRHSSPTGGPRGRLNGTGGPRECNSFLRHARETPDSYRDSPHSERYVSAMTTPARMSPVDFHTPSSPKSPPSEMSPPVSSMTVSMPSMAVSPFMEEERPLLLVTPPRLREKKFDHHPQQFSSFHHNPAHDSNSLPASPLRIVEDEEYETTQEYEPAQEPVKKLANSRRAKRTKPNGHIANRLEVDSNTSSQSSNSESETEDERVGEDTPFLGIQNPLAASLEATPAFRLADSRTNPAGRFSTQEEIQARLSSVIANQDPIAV
Assay [7] concerns Neuregulin-1 EGF-like domain. Briefly: small molecules binding NRG1 EGF domain – biochemical, small-molecule microarray, 635 nm fluorescence, primary screen (AID 1081).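 Also: binding of the protein to compounds printed on small-molecule microarray slides.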 The following applies: higher = more signal.
Assay [8] in a line: FRG1 expression reporter modulators in myotubes – cell-based, C2C12 myotubes, firefly/Renilla luciferase, luminescence, FRG1 inhibition for FSHD, primary screen (AID 1084). The following applies: FRG1 promoter luciferase, higher = more signal, called active from +8 up or from −8 down.
A short description of assay [9]: small molecules captured by biotinylated probe aFST – biochemical, small-molecule microarray, fluorescence 635/667, stem cell growth factor project, primary screen (AID 1086).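 Also: score merges 667 nm fluorescence with signal-to-noise of each printed compound spot.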 The following applies: higher = more signal.
Assay [10] can be described thus: binders of probe aHhip on microarray, primary screen, stem cell growth factor project, biochemical, small-molecule microarray, fluorescence 635/667 (AID 1087).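 Also: score merges spot fluorescence at 667nm with spot signal to noise ratio.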 Conditions: higher = more signal.
Assay [11] relates to PRMT1 (protein arginine N-methyltransferase 1). Briefly: small molecules binding arginine methyltransferase PRMT1 – biochemical, small-molecule microarray, 635 nm fluorescence, primary screen (AID 1088).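 Also: binding of Prmt1 protein to compounds spotted on small-molecule microarray slides.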 The following applies: higher = more signal.
Assay [12] can be described thus: growth effects on S. cerevisiae YJM789 – YJM789 clinical isolate, OD600, 24 h, basal, primary screen (AID 1089).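 Also: growth of clinical yeast isolate S. cerevisiae YJM 789 seeded 1000 cells per well; test concentration not given here.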 The following applies: higher = more signal, called active from +8 up or from −8 down.
Assay [13] is described as follows: S. pombe growth modifiers, basal conditions – strain 972, OD600, 24 h, no modulator, primary screen (AID 1090).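 Also: basal condition with compound alone and no growth modifier present; test concentration not given here.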 Conditions: S. pombe 972 growth, higher = more signal, called active from +8 up or from −8 down.
A short description of assay [14]: budding yeast growth modifiers under rapamycin – strain BY4716, OD600, 96 h, primary screen (AID 1091). Also: test concentration not given here. Conditions: S. cerevisiae BY4716 + rapamycin, higher = more signal, called active from +8 up or from −8 down.
Assay [15] concerns the target Torsin-1A-interacting protein 2 (Homo sapiens) (UniProt Q8NFQ8). Briefly: small molecules binding lysate-expressed LULL1 – cell lysate, human LULL1 lysate, 635/667 nm fluorescence, primary screen (AID 1092).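 Also: score merges per-feature 667 nm fluorescence with signal-to-noise.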 Conditions: small-molecule microarray, hLULL1 lysate binding, 635 nm fluorescence; higher = more signal.
A short description of assay [16]: optical density change of DRC41 E. coli – strain DRC41, OD650, 24 h, E. coli filamentation project, primary screen (AID 1093).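 Also: MC1000 strain lacking acrAB efflux and sulA so SOS filamentation is blocked; test concentration not given here.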 The following applies: E. coli DRC41 growth, higher = more signal, called active from +8 up or from −8 down.
A short description of assay [17]: probe aLefty2 binding to arrayed compounds – biochemical, biotinylated probe, 635/667 nm fluorescence, primary screen (AID 1094).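 Also: score merges spot fluorescence near 667 nm with spot signal-to-noise ratio.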 Conditions: small-molecule microarray, higher = more signal.
Assay [18] concerns Noggin (protein binding on small-molecule microarray). The experiment in a line: small molecules binding Noggin protein – biochemical, 635/667 nm fluorescence, primary screen (AID 1095).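 Also: score merges 667 nm feature fluorescence with signal to noise over triplicate slides.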 The following applies: 635 nm fluorescence, higher = more signal.
In assay [19] the target is Neurogenic locus notch homolog protein 3 (Homo sapiens) (UniProt Q9UM47). The experiment in a line: small molecules binding NOTCH3 protein – biochemical, 635/667 nm fluorescence, primary screen (AID 1096). The following applies: small-molecule microarray, 635 nm fluorescence, higher = more signal.
Assay [20] can be described thus: probe aEGFR binding to arrayed compounds – biochemical, biotinylated probe, 635/667 nm fluorescence, primary screen (AID 1097).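 Also: probe is a biotinylated anti-EGFR antibody binding compounds printed on slides; score combines fluorescence near 667 nm and signal to noise of each spot.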 The following applies: small-molecule microarray, higher = more signal.

The source made the active and inactive calls.

Neurogenic locus notch homolog protein 2 (Homo sapiens), sequence (Q04721 whole entry, looked up, canonical isoform): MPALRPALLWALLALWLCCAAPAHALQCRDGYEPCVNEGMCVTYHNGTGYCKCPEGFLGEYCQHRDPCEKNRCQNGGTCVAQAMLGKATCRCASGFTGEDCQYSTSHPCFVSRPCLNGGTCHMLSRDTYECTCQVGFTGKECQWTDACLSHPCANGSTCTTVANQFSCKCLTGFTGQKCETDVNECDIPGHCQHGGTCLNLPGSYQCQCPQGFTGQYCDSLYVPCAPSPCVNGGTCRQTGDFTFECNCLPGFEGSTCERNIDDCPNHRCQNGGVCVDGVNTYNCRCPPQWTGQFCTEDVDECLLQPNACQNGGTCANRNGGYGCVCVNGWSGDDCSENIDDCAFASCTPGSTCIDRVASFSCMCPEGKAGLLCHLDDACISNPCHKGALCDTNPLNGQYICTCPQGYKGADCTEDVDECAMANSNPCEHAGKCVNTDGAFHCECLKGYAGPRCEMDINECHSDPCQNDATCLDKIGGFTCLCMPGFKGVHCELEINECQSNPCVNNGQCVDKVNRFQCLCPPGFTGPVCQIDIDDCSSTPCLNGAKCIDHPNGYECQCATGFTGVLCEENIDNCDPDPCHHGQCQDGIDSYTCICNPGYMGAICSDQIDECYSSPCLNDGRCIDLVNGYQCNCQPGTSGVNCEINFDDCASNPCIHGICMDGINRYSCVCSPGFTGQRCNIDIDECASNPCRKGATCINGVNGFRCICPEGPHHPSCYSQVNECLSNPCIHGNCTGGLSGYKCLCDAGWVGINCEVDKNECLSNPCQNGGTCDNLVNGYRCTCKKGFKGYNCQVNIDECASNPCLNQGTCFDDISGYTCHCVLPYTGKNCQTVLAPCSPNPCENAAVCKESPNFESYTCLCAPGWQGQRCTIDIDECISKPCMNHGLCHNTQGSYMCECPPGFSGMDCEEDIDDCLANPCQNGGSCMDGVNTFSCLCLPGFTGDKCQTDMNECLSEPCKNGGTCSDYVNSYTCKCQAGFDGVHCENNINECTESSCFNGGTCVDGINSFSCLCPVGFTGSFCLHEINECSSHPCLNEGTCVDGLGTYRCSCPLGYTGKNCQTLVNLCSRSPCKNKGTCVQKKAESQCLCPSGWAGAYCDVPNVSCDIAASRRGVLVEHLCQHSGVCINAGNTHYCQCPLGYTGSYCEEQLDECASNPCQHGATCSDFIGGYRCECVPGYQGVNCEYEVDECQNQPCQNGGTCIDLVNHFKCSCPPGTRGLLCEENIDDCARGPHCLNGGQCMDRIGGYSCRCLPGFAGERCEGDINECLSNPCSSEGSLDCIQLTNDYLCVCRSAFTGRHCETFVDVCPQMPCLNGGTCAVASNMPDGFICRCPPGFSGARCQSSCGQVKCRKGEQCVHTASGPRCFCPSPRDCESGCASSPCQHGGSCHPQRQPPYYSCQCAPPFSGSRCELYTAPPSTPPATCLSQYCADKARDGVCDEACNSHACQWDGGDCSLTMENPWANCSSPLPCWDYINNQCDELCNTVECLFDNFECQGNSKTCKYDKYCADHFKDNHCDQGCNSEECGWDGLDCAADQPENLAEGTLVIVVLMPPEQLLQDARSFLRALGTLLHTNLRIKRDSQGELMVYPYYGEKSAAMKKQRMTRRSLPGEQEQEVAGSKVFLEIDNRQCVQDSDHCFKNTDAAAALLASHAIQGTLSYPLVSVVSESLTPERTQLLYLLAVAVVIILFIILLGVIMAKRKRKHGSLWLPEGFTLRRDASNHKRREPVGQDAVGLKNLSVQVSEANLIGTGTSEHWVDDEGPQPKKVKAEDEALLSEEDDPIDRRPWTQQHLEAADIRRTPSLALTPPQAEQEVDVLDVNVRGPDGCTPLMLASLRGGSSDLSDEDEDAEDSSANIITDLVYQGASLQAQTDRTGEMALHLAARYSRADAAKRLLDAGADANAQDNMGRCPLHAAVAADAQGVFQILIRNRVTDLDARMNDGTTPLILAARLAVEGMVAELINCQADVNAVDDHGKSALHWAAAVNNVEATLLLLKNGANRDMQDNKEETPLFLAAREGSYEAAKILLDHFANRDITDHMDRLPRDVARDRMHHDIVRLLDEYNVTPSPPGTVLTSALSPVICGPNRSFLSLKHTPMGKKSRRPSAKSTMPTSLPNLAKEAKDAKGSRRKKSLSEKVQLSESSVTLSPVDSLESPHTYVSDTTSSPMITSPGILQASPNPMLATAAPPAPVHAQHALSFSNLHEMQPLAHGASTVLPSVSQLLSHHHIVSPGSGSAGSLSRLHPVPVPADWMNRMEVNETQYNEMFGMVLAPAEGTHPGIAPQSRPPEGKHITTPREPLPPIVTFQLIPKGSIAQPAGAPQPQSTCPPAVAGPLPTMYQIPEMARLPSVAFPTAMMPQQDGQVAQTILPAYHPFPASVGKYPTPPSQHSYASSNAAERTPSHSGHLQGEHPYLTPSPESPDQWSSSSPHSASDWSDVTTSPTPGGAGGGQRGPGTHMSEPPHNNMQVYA
Torsin-1A-interacting protein 2 (Homo sapiens), sequence (Q8NFQ8 whole entry, looked up): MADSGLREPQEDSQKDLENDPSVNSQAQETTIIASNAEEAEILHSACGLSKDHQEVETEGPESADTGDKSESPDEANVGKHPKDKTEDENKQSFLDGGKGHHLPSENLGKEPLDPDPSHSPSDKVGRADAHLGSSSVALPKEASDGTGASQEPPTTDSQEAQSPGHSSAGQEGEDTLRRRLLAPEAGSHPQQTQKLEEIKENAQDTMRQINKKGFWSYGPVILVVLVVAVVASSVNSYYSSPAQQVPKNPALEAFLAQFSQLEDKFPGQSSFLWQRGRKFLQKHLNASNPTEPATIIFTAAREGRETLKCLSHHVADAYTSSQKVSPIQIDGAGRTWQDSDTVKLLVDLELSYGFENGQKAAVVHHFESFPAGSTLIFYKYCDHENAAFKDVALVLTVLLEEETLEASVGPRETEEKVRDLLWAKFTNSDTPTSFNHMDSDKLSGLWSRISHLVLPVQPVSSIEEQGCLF

With `COCCOC(=O)N1C(=O)[C@@]2(c3cc(C#CCNC(N)=O)ccc31)[C@H](C(=O)Nc1nc3ccccc3s1)[C@H]1C(=O)O[C@H](c3ccccc3)[C@H](c3ccccc3)N1[C@@H]2c1ccccc1OCCO`, the composite z-score is -0.35 in assay [1]; 0.578 in assay [2]; -0.0569 in assay [3]; 0.475 in [4]; 0.809 in assay [5]; 0.257 in assay [6]. In addition, the composite z-score in assay [7] was 0.635; in assay [9], 0.71; in assay [10], -0.102; in assay [11], 1.56; in [15], 1.11; in assay [17] it was 0.146. For the same molecule, the composite z-score in assay [18] is 1.14; in assay [19], 0.907; in assay [20], 0.359. The z-score in assay [8] is 0.36 (inactive); in assay [12], 0.236 (inactive); in assay [13], 1.81 (inactive); in assay [14], 3.17 (inactive); in [16], 1.17 (inactive).
On to `C=CCOC(=O)[C@H]1[C@@H]2C(=O)O[C@@H](c3ccccc3)[C@@H](c3ccccc3)N2[C@@H](c2ccc(OCCOC(=O)[C@@H]3C[C@@H]4C(=O)N[C@@H](CCCCNC(C)=O)C(=O)N4[C@@H]3c3cccc(OCCO)c3)cc2)[C@]12C(=O)Nc1ccccc12`, for which the composite z-score in assay [1] is 0.125; in assay [2] it was 1.67; in assay [3], -0.024; in [4] it was 0.489; in assay [5], 0.717; in assay [6] it was 1.19. In addition, the composite z-score was 1.3 in assay [7]; 0.324 in [9]; -0.0994 in assay [10]; 1.54 in assay [11]; 2.36 in [15]; 0.0636 in [17]. Besides, the composite z-score in assay [18] is 1.34; in assay [19], 1.06; in assay [20], -0.0103. Besides, the z-score was 1.26 (inactive) in assay [8]; 0.591 (inactive) in assay [12]; 0.633 (inactive) in assay [13]; 2.18 (inactive) in assay [14]; -0.471 (inactive) in [16].
As for `CN(C)CCCC[C@@H]1NC(=O)[C@@H]2C[C@H](C(=O)NCCCCCCNC(=O)CS)[C@H](c3ccc(O)cc3)N2C1=O`, the composite z-score in [1] was -0.195; in [2], 0.991; in [3], -0.0959; in [4] it was 0.204; in assay [5], 0.262; in [6], 0.133. Moreover, the composite z-score in [7] is 0.975; in assay [9], -0.114; in assay [10], -0.0645; in assay [11] it was 1.33; in [15], 2.79; in assay [17], -0.269. Moreover, the composite z-score in assay [18] is 1.13; in [19], 0.65; in assay [20] it was 0.123. Moreover, the z-score in assay [8] is 0.133 (inactive); in assay [12], -0.378 (inactive); in [13] it was -0.472 (inactive); in assay [14], 0.0236 (inactive); in assay [16], -0.744 (inactive).
On to `O=C1[C@H]2C=C(I)[C@H](C[C@@H]2c2ccccc2)[C@@]12CO2`, for which the composite z-score in assay [1] is -0.372; in assay [2], -0.0809; in assay [3], -0.104; in [4], -0.142; in assay [5] it was 0.0878; in assay [6], -0.165. The composite z-score in [7] was -0.507; in [9] it was 0.281; in assay [10], -0.214; in assay [11] it was 0.298; in [15], -0.0459; in assay [17], -0.238. In addition, the composite z-score was 0.355 in [18], -0.183 in assay [19] and -0.139 in assay [20]. In addition, the z-score was 1.55 (inactive) in assay [8]; -3.2 (inactive) in assay [12]; -19.3 (active) in [13]; -2.84 (inactive) in assay [14]; -0.924 (inactive) in assay [16].
Consider `COCCCN1C(=O)[C@@]2(c3ccc([N+](=O)[O-])cc3)CC(=O)N(CC34CC5CC(CC(C5)C3)C4)[C@@H]2c2ccc(CO)cc21`, for which the composite z-score was -0.145 in assay [1]; -0.104 in assay [2]; -0.0952 in assay [3]; 0.0256 in assay [4]; -0.345 in [5]; 0.0024 in [6]. The composite z-score is 1.05 in [7]; -0.19 in [9]; 0.312 in assay [10]; 1.27 in [11]; 2.07 in assay [15]; -0.159 in assay [17]. The composite z-score in [18] was 0.432; in [19] it was -0.182; in assay [20], -0.115. Moreover, the z-score in assay [8] was -0.748 (inactive); in [12] it was 0.222 (inactive); in [13], 0.432 (inactive); in assay [14] it was -1.33 (inactive); in [16], -0.0011 (inactive).
Take `COCCOC(=O)N1C(=O)[C@@]2(c3cc(C#CCC(C(=O)OC)C(=O)OC)ccc31)[C@H](C(N)=O)[C@H]1C(=O)O[C@H](c3ccccc3)[C@H](c3ccccc3)N1[C@@H]2c1ccc(O)cc1`: the composite z-score in [1] was -0.291; in [2], 0.79; in assay [3] it was 0.015; in assay [4], 1.2; in assay [5], 1.57; in assay [6], 1.6. Also, the composite z-score amounted to 1.23 in assay [7]; 0.838 in assay [9]; 0.0768 in [10]; 1.54 in assay [11]; 2.58 in assay [15]; 0.126 in assay [17]. Also, the figures for the composite z-score in assay [18], in assay [19] and in assay [20] were 1.12, 1.07 and 0.0254, respectively. The z-score was 3.78 (inactive) in [8]; 2.77 (inactive) in assay [12]; 2.65 (inactive) in assay [13]; 7.43 (inactive) in assay [14]; 0.819 (inactive) in assay [16].
Consider `O=C1NC(=O)C2C1C=CC(C(O)c1ccc([N+](=O)[O-])cc1)N2Nc1ccccn1` (stereo not given), for which the composite z-score in assay [1] is 0.0895; in [2] it was -0.0755; in [3], -0.0442; in assay [4], 0.0525; in assay [5], 0.864; in [6] it was 0.441. For the same molecule, the composite z-score is 0.554 in assay [7]; -0.16 in assay [9]; -0.0074 in [10]; -0.453 in assay [11]; 0.307 in [15]; -0.0218 in [17]. The composite z-score is 0.241 in assay [18], -0.432 in assay [19] and -0.0355 in assay [20]. The z-score in [8] is 0.484 (inactive); in assay [12], -0.0716 (inactive); in [13], 0.917 (inactive); in [14], 0.346 (inactive); in assay [16] it was -0.562 (inactive).
With `NC(=O)N1C(=O)C2C(C1=O)C1C=C(CCCO)C2C(C2CC2)N1Cc1sc2ccccc2c1Cl` (stereo not given), the composite z-score in [1] was -0.4; in [2] it was 1.09; in assay [3], 0.0397; in [4] it was 1.27; in assay [5] it was 0.481; in assay [6] it was 1.45. Moreover, the composite z-score in assay [7] was 1.21; in [9], 0.115; in assay [10], -0.134; in [11], 1.56; in assay [15] it was 2.14; in [17], 0.0819. Moreover, the values for the composite z-score in assay [18], in assay [19] and in assay [20] were 0.355, 1.13 and -0.0697, respectively. The z-score in [8] was 0.906 (inactive); in assay [12] it was -0.425 (inactive); in [13], -2.48 (inactive); in [14], -1.63 (inactive); in [16], 0.792 (inactive).
As for `CCCCC(=C=CC[C@H](O)c1ccc(CO)o1)CCO`, the composite z-score in assay [1] was -0.388; in assay [2], 1.03; in assay [3], -0.109; in assay [4] it was 0.0582; in [5], 0.165; in assay [6] it was 1.75. Moreover, the composite z-score in assay [7] was 1.2; in [9], 0.0508; in [10], 0.0373; in assay [11], 1.49; in [15], 1.59; in [17], -0.258. The composite z-score in assay [18] was 1.31; in assay [19] it was 0.683; in [20], -0.0041. Also, the z-score in [8] is 0.0699 (inactive); in [12] it was 0.978 (inactive); in assay [13], -1.17 (inactive); in assay [14] it was -0.0978 (inactive); in [16], -0.14 (inactive).

For the origin of these results see PubChem BioAssay.
